Experimental data as given in PubChem BioAssay AID651640 (Broad Institute, 2012).
The campaign covered roughly 350,000 compounds. About 6,000 (1.7%) were called active. Another 5% or so got no clear call; they are omitted. Cut-off read from the data, not from the text of the source: active = CPE inhibition above about 20% (passing the limit was not always enough); inconclusive = no clear call, values can overlap the other calls; tested in BHK-21 cells. Shown is part of a subset that was picked to be rich in actives.

Assay: inhibitors of DENV2 cytopathic effect, primary screen, cell-based, plate reader, single concentration (AID 651640);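 note: 0% = median of neutral control wells and 100% = median of positive control wells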
Conditions: DENV2-infected cells, cytopathic effect rescue, at 9.99 µM, hits give high values

CPE inhibition, active:
CN(C)CC#Cc1ccc([C@H]2[C@@H](CO)N(C(=O)C3CCC3)[C@H]2C#N)cc1 87.1%
C[C@H]1CN([C@@H](C)CO)C(=O)c2cccc(NC(=O)c3cnccn3)c2O[C@H]1CN(C)C(=O)Nc1ccccc1 28.3%
C[C@@H]1CN([C@H](C)CO)S(=O)(=O)c2ccc(C#CCC3CCCC3)cc2O[C@H]1CN(C)Cc1ccc(C(=O)O)cc1 41.8%

CPE inhibition, inactive:
O=C(NCCCCc1ccccc1)C1CC(c2ccc([N+](=O)[O-])cc2)=NO1 (stereo not drawn) 15.1%
O=C(c1ccc(C(F)(F)F)cc1)N1CCC(=O)N([C@H](COCc2ccccc2)Cc2ccccc2)CC1 -2.73%
COC(=O)[C@@H]1[C@@H](CO)[C@@H]2Cn3c(ccc(-c4ccccc4F)c3=O)[C@@H]2N1CC1CCOCC1 -7.38%
Cc1ccc(S(=O)(=O)N(CCc2ccccc2)c2ccc3c(c2)C2CC3CCN2C(=O)OCc2ccccc2)cc1 (stereo not drawn) -3.72%
C[C@@H]1CN([C@H](C)CO)S(=O)(=O)c2ccc(C#C[C@@H](C)O)cc2O[C@H]1CN(C)C(=O)CC1CC1 -1.93%
N#C[C@H]1[C@@H](c2ccccc2-c2ccccc2F)[C@@H](CO)N1C(=O)C1CCC1 -1.39%
O=C(N[C@H]1CC[C@@H](CCNS(=O)(=O)c2ccc(Cl)cc2)O[C@H]1CO)c1cccc(F)c1 -5.79%
CC(C)CNc1cccc2c1S(=O)(=O)N[C@H](C)CO2 2.95%
CCOc1ccc(C(=O)Nc2ccc(S(=O)(=O)Nc3cc(C)on3)cc2)cc1 1.57%
CCCCCCN1CCN(C2CN(Cc3cn(Cc4ccc(F)cc4)nn3)S(=O)(=O)C2)CC1 (stereo not drawn) -0.218%
CCOC(=O)c1c(NC(=O)Cn2nc(C(F)(F)F)cc2C)sc2c1CCC2 -2.63%
C[C@@H]1CCCCO[C@H](CN(C)C(=O)NC2CCCCC2)[C@H](C)CN([C@@H](C)CO)C(=O)c2cc(NC(=O)C3CCCCC3)ccc2O1 -2.82%
O=C(Nc1ncccc1O)c1ccc(S(=O)(=O)N2CCCC2)cc1 -6.91%
N#C[C@H]1[C@@H](c2ccccc2C2=CCCC2)[C@H](CO)N1C(=O)c1cccc(F)c1 19.5%
C[C@@H]1CN([C@@H](C)CO)C(=O)c2c(c3ccccc3n2C)-c2ccccc2CO[C@H]1CN(C)Cc1cccc(C(=O)O)c1 8.1%
